Reference: the supplement of paper PMC10037445
The full ranking holds about 2,900 compounds; the median of “NF-kB SEAP reporter activity, fold change vs agonist alone” is about 0.99, and the highest 2% start at about 2.6. What follows is part of a selection rich in the highest values, with near analogues and random picks from the rest.

Tests used:
RAW-Dual [1] = test: NF-kB SEAP reporter activity, fold change vs agonist alone; cytotoxicity flag (confluency mask): not cytotoxic; higher = enhanced NF-kB activity
Summary of the method: (§1)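 Cytotoxic wells were those whose IncuCyte confluency was below 70% of agonist controls in both mask sets. The cells were RAW-Dual macrophages at 50,000 cells/well in DMEM on 384-well plates, dosed with 50 nL of library stock by pin tool, stimulated with a PRR agonist 1 h later, and kept at 37 °C, 5% CO2 for 20 hours. IRF and NF-κB reporter activity, as fold change over agonist-alone wells, came from supernatant read by QuantiLuc luminescence and QuantiBlue absorbance, respectively.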

RAW-Dual [2] = test: NF-kB SEAP reporter activity, fold change vs agonist alone; higher = enhanced NF-kB activity; conditions: cytotoxicity flag (confluency mask): not cytotoxic
Summary of the method: as §1

[3] = agonist: ODN 1826 (TLR9) 0.5 ug/mL
[4] = agonist: Pam2CSK4 (TLR2/6) 0.1 ug/mL
[5] = agonist: Pam3CSK4 (TLR2/1) 0.1 ug/mL
[6] = library stock concentration (final ~1000-fold dilution): 10 mM, agonist: MPLA (TLR4) […]
[7] = library stock concentration (final ~1000-fold dilution): 10 mM, agonist: Imiquimod (TLR7) […]

## CSCCNc1nc(SCCC(F)(F)F)nc2c1ncn2C1OC(COP(=O)(O)OP(=O)(O)C(Cl)(Cl)P(=O)(O)O)C(O)C1O (stereo not drawn) (library stock concentration (final ~1000-fold dilution): 10 mM water)
RAW-Dual [1]; agonist: LPS (TLR4) 0.1 ug/mL
  NF-kB SEAP reporter activity: 1.15
RAW-Dual [1]; [3]
  NF-kB SEAP reporter activity: 1.26
RAW-Dual [1]; [4]
  NF-kB SEAP reporter activity: 1.18
RAW-Dual [1]; [5]
  NF-kB SEAP reporter activity: 0.935

## CSCCNc1nc(SCCC(F)(F)F)nc2c1ncn2C1OC(COP(=O)(O)OP(=O)(O)C(Cl)(Cl)P(=O)(O)O)C(O)C1O (stereo not drawn)
RAW-Dual [2]; library stock concentration (final ~1000-fold dilution): 10 mM water, agonist: Imiquimod (TLR7) […]
  NF-kB SEAP reporter activity: 0.972
RAW-Dual [2]; library stock concentration (final ~1000-fold dilution): 10 mM water, agonist: MPLA (TLR4) […]
  NF-kB SEAP reporter activity: 1.04

## CCC1OC(=O)C(C)C(OC2CC(C)(OC)C(O)C(C)O2)C(C)C(OC2OC(C)CC(N(C)C)C2O)C(C)(O)CC(C)C(=O)C(C)C(O)C1(C)O.N#CS (stereo not drawn)
RAW-Dual [2]; [6]
  NF-kB SEAP reporter activity: 1.07

## CCC1OC(=O)C(C)C(OC2CC(C)(OC)C(O)C(C)O2)C(C)C(OC2OC(C)CC(N(C)C)C2O)C(C)(O)CC(C)C(=O)C(C)C(O)C1(C)O.N#CS (stereo not drawn) (library stock concentration (final ~1000-fold dilution): 10 mM)
RAW-Dual [1]; agonist: LPS (TLR4) 0.1 ug/mL
  NF-kB SEAP reporter activity: 1.06
RAW-Dual [1]; [3]
  NF-kB SEAP reporter activity: 0.88
RAW-Dual [1]; [4]
  NF-kB SEAP reporter activity: 1.07
RAW-Dual [1]; [5]
  NF-kB SEAP reporter activity: 1.08

## COc1cc(CCC(O)CC(O)CCc2ccc(O)c(OC)c2)ccc1O (stereo not drawn)
RAW-Dual [2]; [7]
  NF-kB SEAP reporter activity: 1.04
RAW-Dual [2]; [6]
  NF-kB SEAP reporter activity: 1.05

## COc1cc(CCC(O)CC(O)CCc2ccc(O)c(OC)c2)ccc1O (stereo not drawn) (library stock concentration (final ~1000-fold dilution): 10 mM)
RAW-Dual [1]; agonist: LPS (TLR4) 0.1 ug/mL
  NF-kB SEAP reporter activity: 1.41
RAW-Dual [1]; [3]
  NF-kB SEAP reporter activity: 1.15
RAW-Dual [1]; [4]
  NF-kB SEAP reporter activity: 1.08
RAW-Dual [1]; [5]
  NF-kB SEAP reporter activity: 1.06

## COC1=CC(c2cc3ccccc3[nH]2)=N/C1=C\c1[nH]c(C)cc1C.CS(=O)(=O)O (library stock concentration (final ~1000-fold dilution): 10 mM)
RAW-Dual [1]; agonist: LPS (TLR4) 0.1 ug/mL
  NF-kB SEAP reporter activity: 8.62
RAW-Dual [1]; [3]
  NF-kB SEAP reporter activity: 1.9
RAW-Dual [1]; [4]
  NF-kB SEAP reporter activity: 2.55
RAW-Dual [1]; [5]
  NF-kB SEAP reporter activity: 3.87

## COC1=CC(c2cc3ccccc3[nH]2)=N/C1=C\c1[nH]c(C)cc1C.CS(=O)(=O)O
RAW-Dual [2]; [7]
  NF-kB SEAP reporter activity: 1.4
RAW-Dual [2]; [6]
  NF-kB SEAP reporter activity: 2.78

## CCOC(=O)COc1ccc(/C=C2\SC(=S)NC2=O)cc1OC (library stock concentration (final ~1000-fold dilution): 10 mM)
RAW-Dual [1]; agonist: LPS (TLR4) 0.1 ug/mL
  NF-kB SEAP reporter activity: 1.04
RAW-Dual [1]; [3]
  NF-kB SEAP reporter activity: 0.889
RAW-Dual [1]; [4]
  NF-kB SEAP reporter activity: 0.889
RAW-Dual [1]; [5]
  NF-kB SEAP reporter activity: 1.1

## CCOC(=O)COc1ccc(/C=C2\SC(=S)NC2=O)cc1OC
RAW-Dual [2]; [7]
  NF-kB SEAP reporter activity: 0.985
RAW-Dual [2]; [6]
  NF-kB SEAP reporter activity: 1.1

## CCOC(=O)C1=CCCCC1S(=O)(=O)Nc1ccc(F)cc1Cl (stereo not drawn)
RAW-Dual [2]; library stock concentration (final ~1000-fold dilution): .1 mM, agonist: Imiquimod (TLR7) […]
  NF-kB SEAP reporter activity: 1.2
RAW-Dual [2]; library stock concentration (final ~1000-fold dilution): .1 mM, agonist: MPLA (TLR4) […]
  NF-kB SEAP reporter activity: 0.252

## CCOC(=O)C1=CCCCC1S(=O)(=O)Nc1ccc(F)cc1Cl (stereo not drawn) (library stock concentration (final ~1000-fold dilution): .1 mM)
RAW-Dual [1]; agonist: LPS (TLR4) 0.1 ug/mL
  NF-kB SEAP reporter activity: 0.288
RAW-Dual [1]; [3]
  NF-kB SEAP reporter activity: 1.09
RAW-Dual [1]; [4]
  NF-kB SEAP reporter activity: 1.36
RAW-Dual [1]; [5]
  NF-kB SEAP reporter activity: 1.39

## CS(=O)(=O)O.CS(=O)(=O)O.N=C(N)Nc1ccc(C(=O)Oc2ccc3cc(C(=N)N)ccc3c2)cc1
RAW-Dual [2]; [7]
  NF-kB SEAP reporter activity: 1.01
RAW-Dual [2]; [6]
  NF-kB SEAP reporter activity: 1.02

## CS(=O)(=O)O.CS(=O)(=O)O.N=C(N)Nc1ccc(C(=O)Oc2ccc3cc(C(=N)N)ccc3c2)cc1 (library stock concentration (final ~1000-fold dilution): 10 mM)
RAW-Dual [1]; agonist: LPS (TLR4) 0.1 ug/mL
  NF-kB SEAP reporter activity: 1.08
RAW-Dual [1]; [3]
  NF-kB SEAP reporter activity: 1.05
RAW-Dual [1]; [4]
  NF-kB SEAP reporter activity: 1.02
RAW-Dual [1]; [5]
  NF-kB SEAP reporter activity: 0.924

## NC(=O)c1ccc(OCCCN2CC3CCCC3C2)cc1 (stereo not drawn)
RAW-Dual [2]; [7]
  NF-kB SEAP reporter activity: 0.844
RAW-Dual [2]; [6]
  NF-kB SEAP reporter activity: 1.05

## NC(=O)c1ccc(OCCCN2CC3CCCC3C2)cc1 (stereo not drawn) (library stock concentration (final ~1000-fold dilution): 10 mM)
RAW-Dual [1]; agonist: LPS (TLR4) 0.1 ug/mL
  NF-kB SEAP reporter activity: 0.976
RAW-Dual [1]; [3]
  NF-kB SEAP reporter activity: 0.696
RAW-Dual [1]; [4]
  NF-kB SEAP reporter activity: 0.926
RAW-Dual [1]; [5]
  NF-kB SEAP reporter activity: 1.14

## N=C(N)c1ccc(OCCCCCOc2ccc(C(=N)N)cc2)cc1.O=S(=O)(O)CCO.O=S(=O)(O)CCO (library stock concentration (final ~1000-fold dilution): 10 mM)
RAW-Dual [1]; agonist: LPS (TLR4) 0.1 ug/mL
  NF-kB SEAP reporter activity: 3.88
RAW-Dual [1]; [3]
  NF-kB SEAP reporter activity: 1.22
RAW-Dual [1]; [4]
  NF-kB SEAP reporter activity: 0.758
RAW-Dual [1]; [5]
  NF-kB SEAP reporter activity: 1.06

## N=C(N)c1ccc(OCCCCCOc2ccc(C(=N)N)cc2)cc1.O=S(=O)(O)CCO.O=S(=O)(O)CCO
RAW-Dual [2]; [7]
  NF-kB SEAP reporter activity: 1.39
RAW-Dual [2]; [6]
  NF-kB SEAP reporter activity: 1.89
